Experimental data: article PMC7862700, “An all-to-all approach to the identification of sequence-specific readers for epigenetic DNA modifications on cytosine”

Legend:
Experiment in all cases: DAPPL (digital affinity profiling via proximity ligation, sequencing); 10 mM Tris-HCl pH 7.5, 50 mM NaCl, 1 mM DTT, 4% glycerol, room temperature, 30 min; GST-TFs on glutathione beads, 16-mer random dsDNA library, 0.1% formaldehyde crosslink after washing; high values mean tight binding
FLI1 = biological target: T1, FLI1 (Homo sapiens, UniProt Q01543 1-452); conditions: protein: recombinant; tags: N-terminal GST; dsDNA, one strand shown
T1 sequence: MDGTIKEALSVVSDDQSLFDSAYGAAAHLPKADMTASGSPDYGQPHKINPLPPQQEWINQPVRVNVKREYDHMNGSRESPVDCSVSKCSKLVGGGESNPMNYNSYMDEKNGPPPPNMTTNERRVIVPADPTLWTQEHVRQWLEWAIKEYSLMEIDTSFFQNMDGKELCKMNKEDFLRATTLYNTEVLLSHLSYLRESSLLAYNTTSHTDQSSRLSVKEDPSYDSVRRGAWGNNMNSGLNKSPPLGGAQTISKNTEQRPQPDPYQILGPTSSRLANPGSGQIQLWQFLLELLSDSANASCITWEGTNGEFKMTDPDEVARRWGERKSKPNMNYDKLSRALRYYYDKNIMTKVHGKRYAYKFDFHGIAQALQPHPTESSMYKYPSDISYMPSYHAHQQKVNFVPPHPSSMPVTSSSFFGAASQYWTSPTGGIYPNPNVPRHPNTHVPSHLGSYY
Procedure, shortened: (§1)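 Human transcription factors fused to GST were expressed in yeast, captured on glutathione beads, given DNA barcodes and pooled with a GST-only negative control. Pools were incubated with 200 nmole of a 16-mer random double-stranded DNA library in Tris/NaCl/DTT/glycerol buffer at room temperature for 30 min. They were then washed, crosslinked with 0.1% formaldehyde, proximity-ligated (BsaI/T4 ligase, 1 h, 37 °C), PCR-amplified and sequenced on an Illumina NextSeq500. Binding signal is each 6-mer's read frequency for a factor divided by its frequency for the GST control.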

ELK1 = biological target: T2, ELK1 (Homo sapiens, UniProt P19419 1-428); conditions: protein: recombinant; tags: N-terminal GST; dsDNA, one strand shown
T2 sequence: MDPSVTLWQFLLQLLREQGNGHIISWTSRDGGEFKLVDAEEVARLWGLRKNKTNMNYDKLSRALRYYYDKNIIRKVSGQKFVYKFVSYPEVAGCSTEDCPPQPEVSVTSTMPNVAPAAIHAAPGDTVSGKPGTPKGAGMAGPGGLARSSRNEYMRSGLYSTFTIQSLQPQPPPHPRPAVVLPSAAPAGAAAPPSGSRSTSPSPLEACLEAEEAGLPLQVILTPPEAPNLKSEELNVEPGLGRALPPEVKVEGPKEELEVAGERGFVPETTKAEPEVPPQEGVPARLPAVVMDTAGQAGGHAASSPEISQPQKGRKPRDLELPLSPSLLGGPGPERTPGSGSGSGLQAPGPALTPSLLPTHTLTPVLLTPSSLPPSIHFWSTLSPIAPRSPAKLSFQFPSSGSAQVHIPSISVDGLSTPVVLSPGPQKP
Procedure, shortened: as §1

GABPA = biological target: T3, GABPA (Homo sapiens, UniProt Q06546 1-454); conditions: protein: recombinant; tags: N-terminal GST; dsDNA, one strand shown
T3 sequence: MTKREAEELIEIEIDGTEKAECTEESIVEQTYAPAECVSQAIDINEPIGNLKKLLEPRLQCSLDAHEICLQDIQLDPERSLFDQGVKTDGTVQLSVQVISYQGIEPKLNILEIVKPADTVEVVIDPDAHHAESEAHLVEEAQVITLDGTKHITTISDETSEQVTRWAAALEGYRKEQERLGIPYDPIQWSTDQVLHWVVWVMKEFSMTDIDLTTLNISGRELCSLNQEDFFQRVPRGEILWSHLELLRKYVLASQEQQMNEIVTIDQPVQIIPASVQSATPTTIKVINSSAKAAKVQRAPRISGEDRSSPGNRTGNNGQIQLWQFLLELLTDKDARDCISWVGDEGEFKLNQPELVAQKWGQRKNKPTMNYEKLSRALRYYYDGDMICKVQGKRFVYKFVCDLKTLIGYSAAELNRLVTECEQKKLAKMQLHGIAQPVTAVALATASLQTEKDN
Procedure, shortened: as §1

ERG = biological target: T4, ERG (Homo sapiens, UniProt P11308 1-479); conditions: protein: recombinant; tags: N-terminal GST; dsDNA, one strand shown
T4 sequence: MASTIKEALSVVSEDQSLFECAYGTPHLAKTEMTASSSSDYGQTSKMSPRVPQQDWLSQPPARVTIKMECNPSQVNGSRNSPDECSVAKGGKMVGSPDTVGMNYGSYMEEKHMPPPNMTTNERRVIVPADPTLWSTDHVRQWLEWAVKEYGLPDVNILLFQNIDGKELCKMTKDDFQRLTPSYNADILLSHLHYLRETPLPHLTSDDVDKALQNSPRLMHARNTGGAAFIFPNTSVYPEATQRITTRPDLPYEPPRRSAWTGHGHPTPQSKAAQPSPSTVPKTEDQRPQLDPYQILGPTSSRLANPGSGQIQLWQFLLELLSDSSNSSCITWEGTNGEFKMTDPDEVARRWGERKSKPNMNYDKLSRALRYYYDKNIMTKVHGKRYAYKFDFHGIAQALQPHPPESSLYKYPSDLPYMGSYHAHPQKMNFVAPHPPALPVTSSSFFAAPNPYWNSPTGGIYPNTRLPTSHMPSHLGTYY
Procedure, shortened: as §1

ELF1 = ELF1 (Homo sapiens, UniProt P32519 1-619); conditions: protein: recombinant; tags: N-terminal GST; dsDNA, one strand shown
ELF1, sequence (P32519 whole entry): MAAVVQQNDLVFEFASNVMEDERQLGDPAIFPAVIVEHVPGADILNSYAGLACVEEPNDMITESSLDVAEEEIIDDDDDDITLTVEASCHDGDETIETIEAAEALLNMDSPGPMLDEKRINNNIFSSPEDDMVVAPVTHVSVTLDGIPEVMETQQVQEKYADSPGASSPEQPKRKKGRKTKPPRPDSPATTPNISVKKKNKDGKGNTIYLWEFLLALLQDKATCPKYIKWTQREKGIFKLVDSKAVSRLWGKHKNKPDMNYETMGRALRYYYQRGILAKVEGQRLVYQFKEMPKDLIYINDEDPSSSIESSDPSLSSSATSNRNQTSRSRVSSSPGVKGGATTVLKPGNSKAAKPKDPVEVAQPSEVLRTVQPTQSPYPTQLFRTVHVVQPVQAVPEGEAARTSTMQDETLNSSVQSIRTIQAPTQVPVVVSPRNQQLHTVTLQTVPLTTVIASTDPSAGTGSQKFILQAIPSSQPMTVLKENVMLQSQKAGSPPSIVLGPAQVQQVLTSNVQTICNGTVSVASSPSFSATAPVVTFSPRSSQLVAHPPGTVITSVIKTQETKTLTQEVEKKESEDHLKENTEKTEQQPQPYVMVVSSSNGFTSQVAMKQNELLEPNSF
Procedure, shortened: as §1

EHF = biological target: T5, EHF (Homo sapiens, UniProt Q9NZC4 1-300); conditions: protein: recombinant; tags: N-terminal GST; dsDNA, one strand shown
T5 sequence: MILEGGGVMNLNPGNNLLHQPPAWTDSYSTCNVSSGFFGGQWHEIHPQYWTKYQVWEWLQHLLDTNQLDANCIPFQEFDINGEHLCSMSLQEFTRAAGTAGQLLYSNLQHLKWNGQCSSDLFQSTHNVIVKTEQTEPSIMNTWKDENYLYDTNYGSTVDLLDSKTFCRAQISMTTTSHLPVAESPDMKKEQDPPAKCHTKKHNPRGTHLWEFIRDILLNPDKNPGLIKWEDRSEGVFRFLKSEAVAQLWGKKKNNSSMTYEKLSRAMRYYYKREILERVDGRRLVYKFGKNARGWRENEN
Procedure, shortened: as §1

SPI1 = SPI1 (Homo sapiens, UniProt P17947 1-270); conditions: protein: recombinant; tags: N-terminal GST; dsDNA, one strand shown
Procedure, shortened: as §1

SPIB = SPIB (Homo sapiens, UniProt Q01892 1-262); conditions: protein: recombinant; tags: N-terminal GST; dsDNA, one strand shown
SPIB, sequence (Q01892 whole entry): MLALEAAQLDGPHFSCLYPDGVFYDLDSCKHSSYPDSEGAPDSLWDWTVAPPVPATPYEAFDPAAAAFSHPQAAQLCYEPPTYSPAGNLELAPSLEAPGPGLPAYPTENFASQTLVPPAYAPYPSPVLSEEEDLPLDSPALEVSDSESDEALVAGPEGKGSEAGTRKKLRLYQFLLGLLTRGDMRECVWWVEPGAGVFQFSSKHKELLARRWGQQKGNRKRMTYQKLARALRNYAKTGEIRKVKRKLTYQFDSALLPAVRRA
Procedure, shortened: as §1

ELK3 = biological target: T6, ELK3 (Homo sapiens, UniProt P41970 1-407); conditions: protein: recombinant; tags: N-terminal GST; dsDNA, one strand shown
T6 sequence: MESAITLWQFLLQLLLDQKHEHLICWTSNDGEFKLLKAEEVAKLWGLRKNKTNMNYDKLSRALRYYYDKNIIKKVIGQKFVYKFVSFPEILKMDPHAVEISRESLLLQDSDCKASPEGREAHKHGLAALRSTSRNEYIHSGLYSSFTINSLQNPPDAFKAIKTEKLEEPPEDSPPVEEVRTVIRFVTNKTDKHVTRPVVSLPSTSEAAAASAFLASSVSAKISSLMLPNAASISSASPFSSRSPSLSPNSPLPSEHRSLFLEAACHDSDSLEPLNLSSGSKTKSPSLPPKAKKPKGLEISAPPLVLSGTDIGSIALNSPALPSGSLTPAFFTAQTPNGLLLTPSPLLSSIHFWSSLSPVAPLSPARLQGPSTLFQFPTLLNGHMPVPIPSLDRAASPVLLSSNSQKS
Procedure, shortened: as §1

FEV = biological target: T7, FEV (Homo sapiens, UniProt Q99581 1-238); conditions: protein: recombinant; tags: N-terminal GST; dsDNA, one strand shown
T7 sequence: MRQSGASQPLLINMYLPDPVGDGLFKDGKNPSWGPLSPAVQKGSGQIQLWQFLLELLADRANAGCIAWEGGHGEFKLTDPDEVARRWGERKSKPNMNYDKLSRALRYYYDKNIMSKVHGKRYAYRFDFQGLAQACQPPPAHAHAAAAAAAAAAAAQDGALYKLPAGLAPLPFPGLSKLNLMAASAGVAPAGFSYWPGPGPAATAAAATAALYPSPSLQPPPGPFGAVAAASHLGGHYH
Procedure, shortened: as §1

ETV5 = ETV5 (Homo sapiens, UniProt P41161 1-510); conditions: protein: recombinant; tags: N-terminal GST; dsDNA, one strand shown
ETV5, sequence (P41161 whole entry): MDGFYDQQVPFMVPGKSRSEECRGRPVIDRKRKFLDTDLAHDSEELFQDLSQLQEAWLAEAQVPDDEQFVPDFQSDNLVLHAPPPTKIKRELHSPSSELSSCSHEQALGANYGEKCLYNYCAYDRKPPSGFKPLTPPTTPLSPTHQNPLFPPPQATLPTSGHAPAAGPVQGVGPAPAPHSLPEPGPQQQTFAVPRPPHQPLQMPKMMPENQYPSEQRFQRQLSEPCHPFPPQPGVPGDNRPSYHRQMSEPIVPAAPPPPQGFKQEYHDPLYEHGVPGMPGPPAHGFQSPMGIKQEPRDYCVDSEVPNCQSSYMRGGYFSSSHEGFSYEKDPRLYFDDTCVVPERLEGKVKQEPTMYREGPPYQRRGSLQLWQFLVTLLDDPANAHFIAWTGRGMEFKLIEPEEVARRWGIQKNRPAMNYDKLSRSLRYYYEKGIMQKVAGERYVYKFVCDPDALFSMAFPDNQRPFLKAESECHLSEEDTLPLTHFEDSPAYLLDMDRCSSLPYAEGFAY
Procedure, shortened: as §1

HSF1 = HSF1 (Homo sapiens, UniProt Q00613 1-529); conditions: protein: recombinant; tags: N-terminal GST; chain copies: 3; dsDNA, one strand shown
HSF1, sequence (Q00613 whole entry): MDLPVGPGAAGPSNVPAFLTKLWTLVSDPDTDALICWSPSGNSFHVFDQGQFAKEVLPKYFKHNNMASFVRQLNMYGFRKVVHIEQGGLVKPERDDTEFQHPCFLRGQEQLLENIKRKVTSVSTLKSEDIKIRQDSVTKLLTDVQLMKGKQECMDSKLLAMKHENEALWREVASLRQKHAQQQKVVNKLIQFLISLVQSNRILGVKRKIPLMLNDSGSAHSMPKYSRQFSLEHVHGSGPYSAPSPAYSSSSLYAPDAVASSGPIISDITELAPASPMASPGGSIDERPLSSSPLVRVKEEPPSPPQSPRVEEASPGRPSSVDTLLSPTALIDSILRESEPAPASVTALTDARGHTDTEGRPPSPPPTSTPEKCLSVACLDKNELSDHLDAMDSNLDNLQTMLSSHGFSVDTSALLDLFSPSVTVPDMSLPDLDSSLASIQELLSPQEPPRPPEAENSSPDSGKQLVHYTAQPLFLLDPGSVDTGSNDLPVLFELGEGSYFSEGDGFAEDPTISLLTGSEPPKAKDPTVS
Procedure, shortened: as §1

SPIC = biological target: T8, SPIC (Homo sapiens, UniProt Q8N5J4 1-248); conditions: protein: recombinant; tags: N-terminal GST; dsDNA, one strand shown
T8 sequence: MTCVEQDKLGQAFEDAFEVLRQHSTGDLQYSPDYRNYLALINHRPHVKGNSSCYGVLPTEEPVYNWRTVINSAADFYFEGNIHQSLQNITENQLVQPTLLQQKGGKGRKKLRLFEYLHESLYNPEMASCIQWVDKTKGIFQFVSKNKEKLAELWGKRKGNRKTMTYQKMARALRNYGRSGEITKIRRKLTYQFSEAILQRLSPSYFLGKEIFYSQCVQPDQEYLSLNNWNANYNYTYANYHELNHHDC
Procedure, shortened: as §1

ELF4 = ELF4 (Homo sapiens, UniProt Q99607 1-663); conditions: protein: recombinant; tags: N-terminal GST; dsDNA, one strand shown
ELF4, sequence (Q99607 whole entry): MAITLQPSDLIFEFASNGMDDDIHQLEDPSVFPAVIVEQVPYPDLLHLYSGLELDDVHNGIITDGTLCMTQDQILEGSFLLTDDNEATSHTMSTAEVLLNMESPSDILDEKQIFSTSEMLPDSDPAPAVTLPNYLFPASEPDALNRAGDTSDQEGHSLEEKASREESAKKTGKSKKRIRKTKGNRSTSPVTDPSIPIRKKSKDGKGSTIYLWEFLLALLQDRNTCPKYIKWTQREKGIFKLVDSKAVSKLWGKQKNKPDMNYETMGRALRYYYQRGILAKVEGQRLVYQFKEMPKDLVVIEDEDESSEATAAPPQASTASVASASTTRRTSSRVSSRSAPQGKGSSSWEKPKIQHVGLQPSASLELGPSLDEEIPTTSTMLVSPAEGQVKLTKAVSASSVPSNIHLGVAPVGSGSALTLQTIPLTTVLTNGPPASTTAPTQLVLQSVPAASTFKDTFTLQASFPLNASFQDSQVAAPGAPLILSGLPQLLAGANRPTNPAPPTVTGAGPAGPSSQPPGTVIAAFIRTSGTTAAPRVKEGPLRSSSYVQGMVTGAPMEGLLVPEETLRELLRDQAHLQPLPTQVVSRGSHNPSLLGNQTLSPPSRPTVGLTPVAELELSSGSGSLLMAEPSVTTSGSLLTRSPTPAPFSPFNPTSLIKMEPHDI
Procedure, shortened: as §1

ELK4 = biological target: T9, ELK4 (Homo sapiens, UniProt P28324-2 1-405); conditions: protein: recombinant; tags: N-terminal GST; dsDNA, one strand shown
T9 sequence: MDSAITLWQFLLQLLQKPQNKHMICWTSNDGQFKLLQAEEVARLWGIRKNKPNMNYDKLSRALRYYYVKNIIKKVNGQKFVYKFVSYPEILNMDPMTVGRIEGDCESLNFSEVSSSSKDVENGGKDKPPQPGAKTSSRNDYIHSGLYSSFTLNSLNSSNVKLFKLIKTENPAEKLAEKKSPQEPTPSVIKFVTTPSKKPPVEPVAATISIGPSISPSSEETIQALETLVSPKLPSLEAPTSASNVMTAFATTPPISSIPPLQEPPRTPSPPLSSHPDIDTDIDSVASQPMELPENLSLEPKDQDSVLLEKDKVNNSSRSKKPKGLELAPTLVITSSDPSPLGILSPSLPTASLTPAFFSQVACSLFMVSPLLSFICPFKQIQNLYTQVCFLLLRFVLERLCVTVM
Procedure, shortened: as §1

ETV2 = biological target: T10, ETV2 (Homo sapiens, UniProt O00321 1-342); conditions: protein: recombinant; tags: N-terminal GST; dsDNA, one strand shown
T10 sequence: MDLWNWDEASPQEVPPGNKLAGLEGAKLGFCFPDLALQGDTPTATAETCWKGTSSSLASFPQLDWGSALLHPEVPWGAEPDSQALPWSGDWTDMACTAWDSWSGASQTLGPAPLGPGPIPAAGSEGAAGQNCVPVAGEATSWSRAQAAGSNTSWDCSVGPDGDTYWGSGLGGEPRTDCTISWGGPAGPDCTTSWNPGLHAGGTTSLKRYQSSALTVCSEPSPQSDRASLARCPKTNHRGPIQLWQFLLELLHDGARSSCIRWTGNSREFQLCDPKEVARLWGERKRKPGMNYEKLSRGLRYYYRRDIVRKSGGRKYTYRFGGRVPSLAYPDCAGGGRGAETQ
Procedure, shortened: as §1

ELF3 = biological target: T11, ELF3 (Homo sapiens, UniProt P78545 1-371); conditions: protein: recombinant; tags: N-terminal GST; dsDNA, one strand shown
T11 sequence: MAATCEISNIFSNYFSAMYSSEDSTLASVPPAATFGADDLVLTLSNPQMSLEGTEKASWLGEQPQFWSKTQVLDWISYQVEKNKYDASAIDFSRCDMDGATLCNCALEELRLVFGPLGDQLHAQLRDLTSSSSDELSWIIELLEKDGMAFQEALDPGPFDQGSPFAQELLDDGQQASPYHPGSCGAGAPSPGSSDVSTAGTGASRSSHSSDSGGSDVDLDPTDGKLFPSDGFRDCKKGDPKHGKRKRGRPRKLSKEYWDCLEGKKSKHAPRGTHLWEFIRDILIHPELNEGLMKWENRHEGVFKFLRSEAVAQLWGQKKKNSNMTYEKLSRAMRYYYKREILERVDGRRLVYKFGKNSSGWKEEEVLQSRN
Procedure, shortened: as §1

CRX = CRX (Homo sapiens, UniProt O43186 1-299); conditions: protein: recombinant; tags: N-terminal GST; dsDNA, one strand shown
CRX, sequence (O43186 whole entry): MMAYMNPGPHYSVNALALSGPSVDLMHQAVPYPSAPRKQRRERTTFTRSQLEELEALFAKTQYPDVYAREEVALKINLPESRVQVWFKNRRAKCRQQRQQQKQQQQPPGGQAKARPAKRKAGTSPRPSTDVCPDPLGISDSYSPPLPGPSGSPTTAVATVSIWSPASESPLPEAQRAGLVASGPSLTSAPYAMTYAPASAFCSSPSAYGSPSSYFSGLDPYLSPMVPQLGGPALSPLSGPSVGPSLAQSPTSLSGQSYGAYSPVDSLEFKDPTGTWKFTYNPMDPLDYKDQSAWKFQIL
Procedure, shortened: as §1

ETV1 = ETV1 (Homo sapiens, UniProt P50549 1-477); conditions: protein: recombinant; tags: N-terminal GST; dsDNA, one strand shown
ETV1, sequence (P50549 whole entry): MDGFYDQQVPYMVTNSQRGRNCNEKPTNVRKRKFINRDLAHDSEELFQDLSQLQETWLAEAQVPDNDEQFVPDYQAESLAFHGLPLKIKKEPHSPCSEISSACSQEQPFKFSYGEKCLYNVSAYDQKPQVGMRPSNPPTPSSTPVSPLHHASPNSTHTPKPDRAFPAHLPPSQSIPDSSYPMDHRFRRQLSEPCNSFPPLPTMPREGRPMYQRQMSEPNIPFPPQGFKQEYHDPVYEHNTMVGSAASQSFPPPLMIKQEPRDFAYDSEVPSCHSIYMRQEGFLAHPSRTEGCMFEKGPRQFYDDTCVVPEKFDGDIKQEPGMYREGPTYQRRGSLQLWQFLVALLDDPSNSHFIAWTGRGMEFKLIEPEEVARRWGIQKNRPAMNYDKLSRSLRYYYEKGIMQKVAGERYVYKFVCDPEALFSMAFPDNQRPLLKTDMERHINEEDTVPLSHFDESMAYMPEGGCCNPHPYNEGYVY
Procedure, shortened: as §1

CTCCTC was tested, and the binding signal (FLI1) was 1.36 fold enrichment (6-mer frequency, TF over GST control), the binding signal (ELK1) was 1.38 fold enrichment (6-mer frequency, TF over GST control) and the binding signal (GABPA) was 1.39 fold enrichment (6-mer frequency, TF over GST control). The binding signal (ERG) was 1.26 fold enrichment (6-mer frequency, TF over GST control), the binding signal (ELF1) was 1.32 fold enrichment (6-mer frequency, TF over GST control) and the binding signal (EHF) was 1.54 fold enrichment (6-mer frequency, TF over GST control). The binding signal (SPI1) was 1.39 fold enrichment (6-mer frequency, TF over GST control), the binding signal (SPIB) was 1.4 fold enrichment (6-mer frequency, TF over GST control) and the binding signal (ELK3) was 1.31 fold enrichment (6-mer frequency, TF over GST control). For the same sequence, the binding signal (FEV) was 1.37 fold enrichment (6-mer frequency, TF over GST control), the binding signal (ETV5) was 1.23 fold enrichment (6-mer frequency, TF over GST control) and the binding signal (HSF1) was 1.16 fold enrichment (6-mer frequency, TF over GST control). The binding signal (SPIC) was 1.3 fold enrichment (6-mer frequency, TF over GST control), the binding signal (ELF4) was 1.47 fold enrichment (6-mer frequency, TF over GST control) and the binding signal (ELK4) was 1.41 fold enrichment (6-mer frequency, TF over GST control). The binding signal (ETV2) was 1.39 fold enrichment (6-mer frequency, TF over GST control), the binding signal (ELF3) was 1.3 fold enrichment (6-mer frequency, TF over GST control) and the binding signal (CRX) was 1.08 fold enrichment (6-mer frequency, TF over GST control). The binding signal (ETV1) was 1.39 fold enrichment (6-mer frequency, TF over GST control).
